# Records with an inconclusive call do not appear. Entries that show only a call come without a potency. A number with no mark means an inactive call. Activity calls are given as the source filed them. Calls follow the shape of the dose curve; as a rule, active = well fitted curve in the direction sought with a large enough effect; inconclusive = small, poorly fitted or top-dose-only effect, or another doubt; inactive = no such curve, though single readings can be large; an effect the other way counts as inactive or inconclusive. Square brackets hold non-standard residues; d marks the D form. Peptide text beside a SMILES is read from it. ξ: configuration not given here. ξPhe(βξ-Me) = CC(c1ccccc1)C(N)C(=O)O; GABA = NCCCC(=O)O
# Assays:
# [1] = biological target: Cellular tumor antigen p53 (Homo sapiens) (UniProt P04637); test: Primary qHTS for small molecule compounds that upregulate eGFP-tagged delta133p53alpha (in N-terminal) cells. (AID 2060322); settings: NCI-H358 eGFP-delta133p53alpha fluorescence, 24 h; activation: hits give high values; also: nearly all actives have a fitted effect of over 75% in size; also: potency is read from the fitted curve at half-maximal effect;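 as to activation: cells pre-induced with doxycycline then dosed without doxycycline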
# Chain of Cellular tumor antigen p53 (Homo sapiens) (P04637 whole entry, looked up): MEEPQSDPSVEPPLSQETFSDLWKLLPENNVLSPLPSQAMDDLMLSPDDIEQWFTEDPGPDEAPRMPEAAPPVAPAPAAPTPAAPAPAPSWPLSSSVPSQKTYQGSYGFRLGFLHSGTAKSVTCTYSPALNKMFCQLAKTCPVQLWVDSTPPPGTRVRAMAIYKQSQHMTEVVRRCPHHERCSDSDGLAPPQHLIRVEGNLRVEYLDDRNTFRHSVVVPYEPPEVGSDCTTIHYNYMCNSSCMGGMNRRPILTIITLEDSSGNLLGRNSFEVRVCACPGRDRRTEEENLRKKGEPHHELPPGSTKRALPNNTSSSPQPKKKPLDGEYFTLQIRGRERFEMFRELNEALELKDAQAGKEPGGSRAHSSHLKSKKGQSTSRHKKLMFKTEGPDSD
# Summary of the method: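 NCI-H358 cells pre-induced 24 h with 10 ng/ml doxycycline for eGFP-delta133p53alpha, plated dox-free and exposed 24 h at 37C to titrated compounds. Fixed, Hoechst-stained; gated GFP peak intensity by laser scanning cytometry, normalized to DMSO (0%) and 57.5 uM 5-azacytidine (100%).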
# [2] = biological target: Aldehyde dehydrogenase, mitochondrial (Homo sapiens) (UniProt P05091); test: qHTS for Inhibitors of the Aldehyde Dehydrogenase Family (ALDH2) Primary screen (AID 2061308); settings: ALDH2 enzyme inhibition qHTS, 1536-well; series mostly up to 56 µM; also: nearly all actives have a fitted effect of over 55% in size
# [3] = biological target: Retinaldehyde dehydrogenase 3 (Homo sapiens) (UniProt P47895); test: qHTS for Inhibitors of the Aldehyde Dehydrogenase Family (ALDH1A3) Primary screen (AID 2061315); settings: ALDH inhibition qHTS; series mostly up to 56 µM
Structure (SMILES),activation [1],Potency [2],Potency [3],Potency [1]
O=C(CO)[C@@H](O)[C@H](O[C@@H]1O[C@H](CO)[C@H](O)[C@H](O)[C@H]1O)[C@H](O)CO,28.3%,inactive,inactive,–
CC1=CC(=O)CC(C)(C)[C@@]1(O)/C=C/C(C)O[C@@H]1O[C@H](CO)[C@@H](O)[C@H](O)[C@H]1O (some centres undefined),15.3%,inactive,inactive,–
CC(=O)OC[C@@]12C(=O)C[C@@H](C)[C@]3(C[C@@H](c4ccoc4)OC3=O)[C@H]1CC[C@H](OC(C)=O)[C@]21CO1,27.5%,inactive,inactive,–
C=C1CC[C@@H](O)[C@]2(C)C[C@H]3OC(=O)C(=C)[C@H]3CC12 (some centres undefined),–,inactive,inactive,21.3 µM (active)
CC1=CC(=O)CC(C)(CO)C1(O)/C=C/C(C)O[C@@H]1O[C@H](CO)[C@@H](O)[C@H](O)[C@H]1O (some centres undefined),-9.82%,inactive,inactive,–
CC1(O)CCC2C(C3C1CCC3(C)O)C2(C)C (centres undefined),-1.79%,inactive,inactive,–
Cn1ccnc1CCOC(c1cc2nccc(C(=O)O)c2[nH]1)c1ccccc1Cl (centres undefined),-5%,inactive,inactive,–
CC1OC2OC(=O)C3(C)CC4=C(CO)C5=C(CC(=O)C4(C)C(C1=O)C23)C(C)(C)OC(=O)C5 (centres undefined),-7.63%,inactive,inactive,–
C=C1C(=O)O[C@H]2C3=C(C)CCC[C@]3(C)C(=O)C[C@@H]12,–,inactive,inactive,15.1 µM (active)
CO[C@H]1O[C@@H]2O[C@]3(C)CC[C@H]4[C@H](C)CC[C@@H]([C@H]1C)[C@@]24OO3,10.3%,inactive,inactive,–
C=C[C@H]1[C@H](O[C@@H]2O[C@H](CO)[C@@H](O)[C@H](O)[C@H]2O)OC=C(C(=O)OC)[C@H]1CC(=O)O,-12.2%,inactive,inactive,–
CC1(C)CCCC2(C)C1CC(=O)C13CC(CCC12)C(O)(CO)C3 (centres undefined),-7.63%,inactive,inactive,–
CC(=O)OC1CCC2(C)C(CCC3(C)C2CC=C2C4C(C)C(C)CCC4(C)CCC23C)C1(C)C(=O)O (centres undefined),-6.11%,inactive,inactive,–
CC(=O)OC1C(c2ccccc2)CCC(c2ccccc2)C1OC(C)=O (centres undefined),1.53%,inactive,inactive,–
O=C(CCc1ccccc1)N1CCC(O)(Cn2cnc3cc(Cl)ccc3c2=O)CC1,-13.7%,inactive,inactive,–
C[C@@H]1O[C@@H](O[C@H]2[C@@H](OC(=O)[C@]34CCC(C)(C)CC3C3=CCC5[C@@]6(C)C[C@H](O)[C@H](O[C@@H]7O[C@H](C(=O)O)[C@@H](O)[C@H](O)[C@H]7O)[C@@](C)(C(=O)O)C6CC[C@@]5(C)[C@]3(C)CC4)OC[C@H](O)[C@@H]2O)[C@H](O)[C@H](O)[C@H]1O[C@@H]1OC[C@@H](O)[C@H](O)[C@H]1O (some centres undefined),-8.93%,inactive,inactive,–
CC(C)CNC(=O)/C=C/CCCCc1ccc2c(c1)OCO2,10.7%,inactive,inactive,–
COc1cc2c(cc1OC)N1C(=O)C[C@]34C=CCN5CC[C@@H]2[C@@H](CC3)[C@]514,3.05%,inactive,inactive,–
CC(=O)NC(Cc1ccccc1)C(=O)NC(C(=O)O)C(C)C (stereo not drawn) (Ac-Phe-Val-OH; configuration not given here),0%,inactive,inactive,–
COC(=O)N1CCC(n2ncc3c(N4CCOCC4)nc(-c4ccc(NC(=O)Nc5ccc(CO)cc5)cc4)nc32)CC1,–,inactive,inactive,21.3 µM (active)
CC(C)CC1NC(=O)C(C(C)c2ccccc2)NC(=O)C(C(C)C)NC(=O)C(C)NC(=O)CCCNC(=O)C(Cc2c[nH]c3ccccc23)NC(=O)C(C)NC1=O (stereo not drawn) (cyclo([GABA]AV[ξPhe(βξ-Me)]LAW); configuration not given here),8.4%,inactive,inactive,–
CC(=O)OC[C@]12[C@H](OC(C)=O)C(=O)[C@@H]3[C@@H](OC(C)=O)[C@@]14O[C@@]3(C)COC(=O)c1cccnc1[C@@H](C)[C@H](C)C(=O)O[C@@H]([C@H](O)[C@@H]2OC(C)=O)[C@]4(C)O,6.25%,inactive,inactive,–
C[C@@H]1C[C@H](O)/C=C/[C@H](O)[C@@H](O)CC(=O)O1,-9.92%,inactive,inactive,–
